Measurements taken from paper PMC4242493, “Sequence specificity incompletely defines the genome-wide occupancy of Myc”.
Whole data set: some 33,000 sequences, median “normalized occupancy” near 0.075, cut for the highest 2% near 0.095. Shown is part of a subset that was picked to be rich in the highest values.

Biological target: MaxL homodimer (Homo sapiens, UniProt P61244 1-160)
Assay: universal protein-binding microarray (PBM); PBS-based mixture, 10 nM His-tagged protein dimer, 2% milk, 200 ng/uL BSA, 50 ng/uL salmon testes DNA, 0.02% TX-100; detection with Alexa 488 anti-His antibody;; high values mean tight binding
Conditions: protein: recombinant; tags: C-terminal His-tag (pET21a); chain copies: 2; dsDNA, one strand shown
Method in brief: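 His-tagged protein dimer at 10 nM was bound to Agilent 4 x 44 K 'all 10-mer' universal arrays and detected with 10 ng/μL fluorophore-conjugated anti-His antibody on a GenePix 4400A, giving an intensity per 8-mer. Binding occupancy normalises each intensity to the top-ranked one.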

MaxL homodimer, sequence (P61244 whole entry): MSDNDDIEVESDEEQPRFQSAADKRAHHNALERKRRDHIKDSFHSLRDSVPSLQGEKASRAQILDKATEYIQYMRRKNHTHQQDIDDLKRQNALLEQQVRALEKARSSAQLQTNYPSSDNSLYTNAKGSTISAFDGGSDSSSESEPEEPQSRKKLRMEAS

Row | Sequence | binding signal [normalized occupancy]
1 | GGTACGAC | 0.0721
2 | AAACGAAG | 0.0718
3 | CATGGGAC | 0.0894
4 | ATGCGAGG | 0.0841
5 | TGTTACAA | 0.0777
6 | ACGCCACT | 0.0784
7 | AATGGTAC | 0.0764
8 | CTCATGTC | 0.0928
9 | ACAATGAA | 0.0787
10 | CCATGGTC | 0.0849
11 | ACGTGGAA | 0.108
12 | CGCCATGC | 0.0988
13 | ATACCACA | 0.089
14 | ATGGACTA | 0.0826
15 | ACACATTG | 0.102
16 | AGCACGCA | 0.0909
17 | ACCTCAAA | 0.0749
18 | AAAAGCTA | 0.0755
19 | CCCATCTA | 0.0745
20 | AACGCATT | 0.0767
21 | CATCACGA | 0.0811
22 | ACACGCCC | 0.0863
23 | GCATATGC | 0.0998
24 | CCTCGTGA | 0.125
25 | AGTATCAA | 0.0766
26 | CCGTACAC | 0.0886

Row | Sequence | binding signal [normalized occupancy]
27 | AAGGTGCG | 0.077
28 | GACGTGAA | 0.0766
29 | CCCACGCA | 0.0903
30 | CTACGTGC | 0.0865
31 | GGCATGTA | 0.0812
32 | GTATGATA | 0.0877
33 | AGCGTATG | 0.0754
34 | ACCATGGG | 0.0927
35 | ACACGTTC | 0.102
36 | CCCGTCCC | 0.0747
37 | GTGCATAA | 0.0861
38 | TGATGGCA | 0.08
39 | GCATGCGC | 0.121
40 | AGCATGAA | 0.0874
41 | AAACACGA | 0.0848
42 | GAAATCAA | 0.075
43 | TGAGAGAA | 0.0879
44 | GTTGAAGA | 0.082
45 | CCACACGC | 0.0953
46 | AGCACGTG | 1
47 | CCATATGG | 0.123
48 | GCGTGGGA | 0.125
49 | AGAGTGCA | 0.0743
50 | CCGTCCTC | 0.0798
51 | TGATTCCA | 0.0829
52 | ACCATGGT | 0.0862

Row | Sequence | binding signal [normalized occupancy]
53 | ATGAAGGG | 0.0755
54 | CACCACGC | 0.119
55 | ATATGGCA | 0.098
56 | TACGGGCA | 0.0723
57 | CTGTGCAA | 0.0754
58 | ACGCGCGG | 0.0929
59 | GTGTGGTA | 0.0868
60 | CGTGCTGC | 0.09
61 | AGAGTGAC | 0.0747
62 | ACGCATTC | 0.0764
63 | AAAGCGCG | 0.0769
64 | GTCCACAA | 0.0768
65 | GTACAAGA | 0.0806
66 | ACGTGAGC | 0.107
67 | CGATGTGA | 0.0833
68 | GCCTGCCA | 0.072
69 | AGTTTTAT | 0.0775
70 | ACATGGAT | 0.101
71 | ATGCTGGC | 0.0864
72 | CAGAGACC | 0.0727
73 | ATGTGCGG | 0.104
74 | AGTAGTGG | 0.0787
75 | AAGTGGAA | 0.072
76 | AGAATGGA | 0.0768
77 | CCCTAAAA | 0.076
78 | CGTAATTC | 0.0757

Row | Sequence | binding signal [normalized occupancy]
79 | AAATGCTG | 0.0762
80 | ATATATGC | 0.0867
81 | TCGCACGA | 0.0806
82 | ACACGTAG | 0.0822
83 | AGGCATGG | 0.0974
84 | AGAACGTA | 0.0742
85 | AACGTGTC | 0.101
86 | ACACACGA | 0.0911
87 | AGATGAGG | 0.0788
88 | ATTCCATC | 0.0772
89 | AGTGAAAG | 0.0743
90 | ACGCGTAG | 0.0796
91 | CACGCACG | 0.096
92 | CATATGGA | 0.095
93 | CCGTGGAG | 0.0796
94 | CGTGCGCA | 0.0967
95 | ACGGTGGC | 0.079
96 | TGCATGCA | 0.1
97 | ACGCGCCC | 0.0753
98 | ATGCGTGC | 0.0969
99 | AATTAGTG | 0.0813
100 | AACACGGT | 0.0777
101 | AGACACGC | 0.0922
102 | CAGGTCAG | 0.0752
103 | AATCATGT | 0.0985
104 | AACGAGTG | 0.0753

Row | Sequence | binding signal [normalized occupancy]
105 | ACGTTCCC | 0.0819
106 | GCATAAAA | 0.0781
107 | ATCCCACG | 0.093
108 | ATGACAGC | 0.0803
109 | ACGTGATC | 0.108
110 | CAACACGA | 0.0817
111 | AATAGAGC | 0.0803
112 | CCTTAGGC | 0.0728
113 | ACATATGG | 0.0977
114 | AACATACC | 0.086
115 | ATCATGTG | 0.137
116 | AATACACG | 0.0912
117 | CATCCCCG | 0.0773
118 | AACCCATT | 0.0783
119 | GATGCACC | 0.0775
120 | GCAAGCCA | 0.0722
121 | AATGGCTC | 0.0777
122 | TCGACAGA | 0.0736
123 | AGGGTCAC | 0.0776
124 | CCGTGGCG | 0.0765
125 | GCGCGCGC | 0.0821
126 | GACACGCC | 0.0849
127 | CCGTGACG | 0.0782
128 | ACCGTGGA | 0.0797
129 | CGCATGTA | 0.105
130 | CAAGCGAG | 0.0757

Row | Sequence | binding signal [normalized occupancy]
131 | AGTATTAT | 0.0827
132 | CGCGTGCA | 0.134
133 | CCATTCAA | 0.0785
134 | ATTAGTCA | 0.0775
135 | GTAGTCTA | 0.0723
136 | GCGCGTTA | 0.0795
137 | CCGTGCGC | 0.0813
138 | ACTGCGGA | 0.0741
139 | ATCACATA | 0.0859
140 | CACCCATA | 0.0892
141 | CATATGCA | 0.0978
142 | ATCACGTC | 0.0875
143 | CCTTGCGA | 0.0752
144 | CATATGGC | 0.0994
145 | AAGCATGC | 0.118
146 | AACGCGGA | 0.0818
147 | CAGTAGAA | 0.0771
148 | CATGCTGG | 0.125
149 | GAGTCAGC | 0.0763
150 | CATGCTAC | 0.0953
151 | GCGAGCAA | 0.0723
152 | AATTTTTG | 0.0733
153 | ACATGGAA | 0.0918
154 | AGGTGTCG | 0.0793
155 | CAAATCTA | 0.0804
156 | ACGTGGGA | 0.0998

Row | Sequence | binding signal [normalized occupancy]
157 | CTCCATGC | 0.0969
158 | ATTAGTAC | 0.0786
159 | TATAAACA | 0.0776
160 | AGCATGCC | 0.112
161 | CCGACGAC | 0.0752
162 | CGGTGTAC | 0.0764
163 | ACGTGGCT | 0.101
164 | AATAAGTA | 0.0754
165 | ACACGCGA | 0.116
166 | AGCCAACA | 0.0808
167 | ATTGCGCG | 0.0747
168 | CACGGGGC | 0.0863
169 | ATTAAAGA | 0.0773
170 | ACGCATCA | 0.0829
171 | CCATGATA | 0.0845
172 | CTCATGCC | 0.0954
173 | AGAAACCC | 0.0744
174 | CAGGCATG | 0.0964
175 | GAGTGGAC | 0.0761
176 | CATGGTCA | 0.0991
177 | CATGCGGC | 0.121
178 | CATGTTGC | 0.0999
179 | ACGTGTTG | 0.109
180 | AACGAGTA | 0.077
181 | ACTCACAT | 0.0886
182 | GTGCATCA | 0.0868

Row | Sequence | binding signal [normalized occupancy]
183 | CGCATGCA | 0.122
184 | ACAGGGAG | 0.0726
185 | ACACATAA | 0.082
186 | CGATTGCA | 0.0745
187 | AGTATGTG | 0.081
188 | AGATGCGC | 0.077
189 | ATTATGAC | 0.0798
190 | CCCCTAAC | 0.0774
191 | GAACACGA | 0.0948
192 | AAAACGTG | 0.122
193 | GTAACACA | 0.0828
194 | ACGTGACT | 0.0933
195 | AACGAGGC | 0.0809
196 | ATGCATGA | 0.0997
197 | ATGTCTCG | 0.0802
198 | CCGAACAA | 0.0756
199 | ACACCACA | 0.083
200 | CATGCAAG | 0.0837
201 | CATGTGGG | 0.144
202 | GATGAAAC | 0.0811
203 | GTGCTGGA | 0.0813
204 | CACGCGGG | 0.145
205 | AAAGAGGA | 0.0738
206 | CTTGTGTA | 0.0811
207 | CACGAGCG | 0.082
208 | ACATGACG | 0.0854

Row | Sequence | binding signal [normalized occupancy]
209 | AACCACGT | 0.123
210 | GATGCGGC | 0.0788
211 | AATGTACA | 0.0818
212 | ACGTTGAC | 0.0793
213 | AGCACATG | 0.187
214 | AACGTTAG | 0.0732
215 | CATCCCAG | 0.0743
216 | AAGAGGCA | 0.0761
217 | ATAAATAG | 0.0754
218 | ATCGTGGG | 0.0895
219 | CATTAAGA | 0.0765
220 | AGCGTGGG | 0.113
221 | CAGTTATA | 0.0794
222 | CACTTTTA | 0.0728
223 | AATGCTCA | 0.0829
224 | CCGTGTAA | 0.0797
225 | GAAGTGCA | 0.0728
226 | ATGACATC | 0.0827
227 | ATGACGTG | 0.0885
